Assay results as given in PubChem BioAssay (NCATS).
Records with an inconclusive call do not appear. Calls of active or inactive are those of the source. Calls follow the shape of the dose curve; as a rule, active = well fitted curve in the direction sought with a large enough effect; inconclusive = small, poorly fitted or top-dose-only effect, or another doubt; inactive = no such curve, though single readings can be large; an effect the other way counts as inactive or inconclusive.

How the values were obtained:
[1] = qHTS of pediatric cancer cell lines to identify multiple opportunities for drug repurposing: Primary screen for LAN-5 cells (AID 1347100)
Outline: (§1)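 Cells (500-1,000/well) rested 5 h, then received compounds for 48 h; metabolically active cells were measured by CellTiter-Glo luminescence. Final concentrations spanned up to 46 µM (MIPE, 11-point) or 0.59 nM-46 µM (NPC, 8-point) in primary screens, 11-point in follow-ups.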

[2] = qHTS of pediatric cancer cell lines to identify multiple opportunities for drug repurposing: Primary screen for Rh18 cells (AID 1347102); also: nearly all actives have a fitted effect of over 65% in size
Outline: as §1

[3] = qHTS of pediatric cancer cell lines to identify multiple opportunities for drug repurposing: Primary screen for Rh41 cells (AID 1347108); also: nearly all actives have a fitted effect of over 70% in size
Outline: (§2)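 Following a 5-hour attachment period, cells at 500-1,000/well received compounds and were cultured for 48 hours. CellTiter-Glo was added and luminescence read to estimate viable, metabolically active cells.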

[4] = qHTS of pediatric cancer cell lines to identify multiple opportunities for drug repurposing: Primary screen for OHS-50 cells (AID 1347103); also: nearly all actives have a fitted effect of over 40% in size
Outline: as §1

[5] = qHTS of pediatric cancer cell lines to identify multiple opportunities for drug repurposing: Primary screen for RD cells (AID 1347104); also: nearly all actives have a fitted effect of over 55% in size
Outline: as §2

[6] = qHTS of pediatric cancer cell lines to identify multiple opportunities for drug repurposing: Primary screen for MG 63 (6-TG R) cells (AID 1347105); also: nearly all actives have a fitted effect of over 50% in size
Outline: as §2

[7] = qHTS of pediatric cancer cell lines to identify multiple opportunities for drug repurposing: Primary screen for control Hh wild type fibroblast cells (AID 1347106); also: nearly all actives have a fitted effect of over 55% in size
Outline: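 Viability after 48 h compound treatment at 37C, 500-1,000 cells/well, read as ATP luminescence with CellTiter-Glo. Primary screens used 11-point (MIPE, 0.78 nM-46 µM) or 8-point (NPC, 0.59 nM-46 µM) final concentrations; follow-up screens used 11-point dilutions.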

[8] = qHTS of pediatric cancer cell lines to identify multiple opportunities for drug repurposing: Primary screen for Rh30 cells (AID 1347107); also: nearly all actives have a fitted effect of over 75% in size
Outline: as §1

[9] = qHTS of pediatric cancer cell lines to identify multiple opportunities for drug repurposing: Confirmatory screen for NB1643 cells (AID 1347109); also: nearly all actives have a fitted effect of over 45% in size
Outline: as §1

[10] = qHTS of pediatric cancer cell lines to identify multiple opportunities for drug repurposing: Primary screen for BT-12 cells (AID 1347101); also: nearly all actives have a fitted effect of over 25% in size
Outline: as §1

Measured: Potency
Potency is read from the fitted curve at half-maximal effect.

O=C(Nc1cc(Cl)cc2c1[nH]c1cnccc12)c1cccnc1
inactive: [1] | [2] | [3]

CC(C)=CC[C@@H](O)C1=CC(=O)c2c(O)ccc(O)c2C1=O
active: [1] 14.8 µM | [4] 10.9 µM | [5] 26.4 µM

Cc1ccc(Nc2cc(-c3cccc(N4C(=O)c5ccccc5C4=O)c3)ncn2)cc1NS(C)(=O)=O
inactive: [2] | [6] | [7]
active: [1] 23.5 µM

O=C1NC(=O)C(=Cc2ccc(-c3ccc(F)cc3)o2)S1
inactive: [1] | [2] | [3]

CO[C@H]1C(=O)[C@]2(C)[C@@H](OC)C[C@H]3OC[C@@]3(OC(C)=O)[C@H]2[C@H](OC(=O)c2ccccc2)[C@]2(O)C[C@H](OC(=O)[C@H](O)[C@@H](NC(=O)OC(C)(C)C)c3ccccc3)C(C)=C1C2(C)C
active: [1] 0.001 µM | [4] 0.685 µM | [3] 0.001 µM
inactive: [7] | [8]

Cc1ccc(C(C)(O)c2nc3ccccc3s2)c(C)c1 (stereo unspecified)
inactive: [2] | [5] | [7] | [8] | [3]
active: [1] 3.72 µM

C[C@]12CC[C@@H]3c4ccc(O)cc4C[C@@H](CCCCCCCCCS(=O)CCCC(F)(F)C(F)(F)F)[C@H]3[C@H]1CC[C@H]2O (stereo partly specified)
inactive: [1] | [6] | [7]

CC(C)C(=O)Nc1ncc(-c2cc(C(F)F)nn2-c2c(Cl)cccc2Cl)s1
inactive: [8]
active: [1] 23.5 µM | [4] 27.3 µM

NC(=O)[C@@H](CCC(F)(F)F)N(Cc1ccc(-c2ncon2)cc1F)S(=O)(=O)c1ccc(Cl)cc1
inactive: [1] | [2] | [7]

O=C1c2c(O)cc(O)cc2O[C@H](c2cc(O)c(O)c(O)c2)[C@H]1O
active: [1] 26.4 µM
inactive: [7] | [8]

O=C(O)CCC1CCC(c2cc(F)ccc2F)(S(=O)(=O)c2ccc(Cl)cc2)CC1 (stereo unspecified)
active: [1] 2.35 µM | [5] 14.8 µM | [6] 9.35 µM | [3] 5.9 µM
inactive: [7] | [8] | [9]

CC(C)(C)Cn1c(N)nc2ccc(-c3[nH]c(C(C)(C)C)nc3-c3ccc(F)cc3)nc21
active: [4] 30.6 µM | [5] 20.9 µM | [8] 20.9 µM | [3] 18.7 µM
inactive: [1] | [7]

CC[C@]1(O)C[C@@H]2CN(CCc3c([nH]c4ccccc34)[C@@](C(=O)OC)(c3cc4c(cc3OC)N(C=O)[C@@H]3C45CCN4CC=C[C@](CC)([C@H]45)[C@@H](OC(C)=O)[C@]3(O)C(=O)OC)C2)C1 (stereo partly specified)
inactive: [1] | [4] | [6] | [8] | [9]

COc1ccc2c(Oc3ccc(NC(=O)c4c(C)n(CC(C)(C)O)n(-c5ccccc5)c4=O)nc3)ccnc2c1
active: [4] 5.44 µM
inactive: [1] | [5] | [6] | [7] | [8] | [3]

COc1ccc(-c2cc(=O)c3c(O)cc(O)cc3o2)cc1O
inactive: [6] | [7] | [8]
active: [1] 7.43 µM

c1ccc2c(Cc3c[nH]c4ccccc34)c[nH]c2c1
active: [1] 23.5 µM | [5] 14.8 µM | [6] 5.9 µM | [7] 4.69 µM | [3] 14.8 µM

COc1ccc(C2Sc3ccccc3N(CCN(C)C)C(=O)C2OC(C)=O)cc1 (stereo unspecified)
inactive: [10] | [2] | [4] | [5] | [6] | [7] | [8] | [3]

CS(=O)(=O)N(Cc1ccco1)CC(O)Cn1c2ccccc2c2ccccc21 (stereo unspecified)
inactive: [1] | [2] | [6] | [7]

O=C1NC(=O)C(=Cc2cccc(C(F)(F)F)c2)S1
active: [3] 23.5 µM
inactive: [1] | [2] | [5] | [6]

COCCCCC(=NOCCN)c1ccc(C(F)(F)F)cc1
active: [5] 33.2 µM | [8] 23.5 µM | [3] 20.9 µM
inactive: [1] | [2] | [7]

CS(=O)c1ccc(-c2nc(-c3ccc(F)cc3)c(-c3ccncc3)[nH]2)cc1 (stereo unspecified)
active: [10] 44.4 µM | [4] 44.4 µM | [5] 42.9 µM
inactive: [2] | [6] | [7]

O=C(NOCC(O)CO)c1cc(Br)c(F)c(F)c1Nc1ccc(I)cc1F (stereo unspecified)
inactive: [1] | [2] | [3]
active: [5] 0.148 µM | [6] 11.8 µM

COc1cc(N2CCC(N3CCN(C)CC3)CC2)ccc1Nc1ncc(Cl)c(Nc2ccccc2S(=O)(=O)C(C)C)n1
active: [1] 0.001 µM | [7] 29.6 µM | [8] 1.05 µM | [9] 1.04 µM

CCS(=O)(=O)N1CC(CC#N)(n2cc(-c3ncnc4[nH]ccc34)cn2)C1
inactive: [7]
active: [1] 20.9 µM | [3] 18.7 µM

COC(=O)C1=CO[C@@H](O)[C@@H]2C(CO)=CC[C@@H]12
inactive: [5] | [8] | [3]
active: [1] 20.9 µM

COc1ccc(-c2oc3c(CC=C(C)C)c(OC4O[C@H](CO)[C@@H](O)[C@H](O)[C@@H]4O)cc(O)c3c(=O)c2OC2O[C@@H](C)[C@H](O)[C@@H](O)[C@@H]2O)cc1 (stereo partly specified)
active: [1] 23.5 µM | [4] 21.7 µM
inactive: [7]

O=C(N[C@@H](c1ccccc1)[C@@H]1CCCCN1)c1cccc(C(F)(F)F)c1Cl
inactive: [2] | [6] | [7] | [8]
active: [1] 18.7 µM

Cc1ccc(F)c(NC(=O)Nc2ccc(-c3cccc4[nH]nc(N)c34)cc2)c1
inactive: [6] | [7] | [8]
active: [1] 20.9 µM | [4] 27.3 µM

CO[C@H]1C[C@@H]2CC[C@@H](C)[C@@](O)(O2)C(=O)C(=O)N2CCCC[C@@H]2C(=O)O[C@H]([C@H](C)C[C@@H]2CC[C@H](OP(C)(C)=O)[C@H](OC)C2)CC(=O)[C@H](C)C=C(C)[C@@H](O)[C@@H](OC)C(=O)[C@H](C)C[C@H](C)C=CC=CC=C1C
active: [10] 27.3 µM
inactive: [5] | [6] | [7] | [8] | [9]

CC(C)(C)C(=O)Oc1ccc2c(c1)nc(NC(=O)c1cccc([N+](=O)[O-])c1)n2CCCO
inactive: [10] | [2] | [4] | [5] | [6] | [7] | [8] | [3]

COc1ccc(Cc2ccc(NC(N)=O)cc2)cc1-c1cccc(Cl)c1
inactive: [10] | [2] | [5] | [6] | [7] | [8]

CC(=O)Oc1cc2c(s1)CCN(C(C(=O)C1CC1)c1ccccc1F)C2 (stereo unspecified)
active: [10] 3.06 µM | [4] 1.37 µM
inactive: [5] | [7] | [8] | [9]

COc1cc(Nc2ncc(F)c(Nc3ccc4c(n3)NC(=O)C(C)(C)O4)n2)cc(OC)c1OC
active: [4] 0.544 µM | [3] 2.35 µM
inactive: [10] | [7]

CC(=O)O[C@]1(C(C)=O)CC[C@@H]2[C@@H]3C[C@H](C)C4=CC(=O)CC[C@]4(C)[C@H]3CC[C@@]21C
active: [10] 24.3 µM | [4] 24.3 µM
inactive: [7]

CN(C)Cc1cccc(N=C(c2ccccc2)c2c(O)[nH]c3cc(C(=O)N(C)C)ccc23)c1
active: [10] 6.85 µM | [4] 17.2 µM

CC(C)(C)c1ccc(C(O)CCCN2CCC(C(O)(c3ccccc3)c3ccccc3)CC2)cc1 (stereo unspecified)
inactive: [2] | [4] | [5] | [6] | [7] | [8] | [3]

N[C@H](CSC(c1ccccc1)(c1ccccc1)c1ccccc1)C(=O)O
inactive: [2] | [6] | [7] | [8] | [3]
active: [10] 27.3 µM | [4] 6.11 µM

NC(=O)NN=Cc1ccc([N+](=O)[O-])o1
inactive: [2] | [4] | [5] | [6] | [7] | [8] | [3]

COc1ccc(C2CC(c3ccccc3)=NN2c2ccc(S(N)(=O)=O)cc2)cc1 (stereo unspecified)
active: [10] 21.7 µM
inactive: [2] | [6] | [3]

Cc1cccc(Nc2nc(-c3ccncc3)cs2)c1
inactive: [2] | [6] | [7] | [8]
active: [4] 21.7 µM

CC[C@H]1OC(=O)[C@H](C)[C@@H](O[C@H]2C[C@@](C)(OC)[C@@H](O)[C@H](C)O2)[C@H](C)[C@@H](O[C@@H]2O[C@H](C)C[C@H](N(C)C)[C@@H]2O)[C@](C)(O)C[C@@H](C)CN(C)[C@H](C)[C@@H](O)[C@]1(C)O
inactive: [10] | [2] | [4] | [6] | [8] | [3]

CN(C)c1cc(NC(=O)CNC(C)(C)C)c(O)c2c1C[C@@H]1C[C@H]3[C@H](N(C)C)C(=O)C(C(N)=O)=C(O)[C@@]3(O)C(=O)C1=C2O
inactive: [10] | [2] | [4] | [5] | [6] | [7] | [8] | [3]

CCNc1cc(NC2CCC(O)CC2)nc(Nc2ccc3c(ccn3Cc3ccccc3)c2)n1 (stereo unspecified)
active: [10] 27.3 µM
inactive: [6] | [7] | [8]

Cc1c(O)cccc1C(=O)N[C@@H](CSc1ccccc1)[C@H](O)CN1C[C@H]2CCCC[C@@H]2C[C@@H]1C(=O)NC(C)(C)C
active: [2] 18.7 µM | [4] 24.3 µM | [5] 26.4 µM | [6] 18.7 µM
inactive: [7]

N#CC(=C(N)Sc1ccccc1N)C(C#N)=C(N)Sc1ccccc1N
active: [10] 13.7 µM | [4] 27.3 µM | [5] 5.26 µM | [3] 18.7 µM
inactive: [7]
